Measurements taken from PubChem BioAssay (EPA / NIEHS).
Calls of active or inactive are those of the source. Rule for the calls: active = hit-call score of the fitted dose curve at least 0.9, where 1 is the maximum; inactive = score below 0.9.

Columns and labels:
[1] = read-out: Vascular endothelial growth factor receptor 2 (Homo sapiens) (UniProt P35968); assay: BSK_4H_VEGFRII: BioMAP Diversity Plus: 4H Assay for Vascular endothelial growth factor receptor 2 (VEGFR2) Biomarker Activity (AID 2283031); details: primary human endothelial cells (HUVEC); actives raise or lower the signal;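 for AC50: cell-surface VEGFR2 protein level quantified by ELISA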
In short: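 Primary human umbilical vein endothelial cells in the BioMAP 4H system were dosed with test chemical, and 24 h later VEGFRII was measured by ELISA. Activity was fitted bidirectionally against DMSO as negative control and baseline.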

[2] = read-out: Human Leukocyte Antigen - DR isotype (HLADR), HLA-DRA (gene 3122); assay: BSK_BE3C_HLADR: BioMAP Diversity Plus: BE3C Assay for Human Leukocyte Antigen - DR isotype (HLADR) Biomarker Activity (AID 2283032); details: primary human bronchial epithelial cells; actives raise or lower the signal
In short: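 BioMAP BE3C format: human bronchial epithelium, 24 h compound treatment, ELISA detection of HLA-DR, with bidirectional analysis relative to DMSO.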

[3] = read-out: Vascular cell adhesion molecule 1 (VCAM1), VCAM1 (gene 7412); assay: BSK_4H_VCAM1: BioMAP Diversity Plus: 4H Assay for Vascular cell adhesion molecule 1 (VCAM1) Biomarker Activity (AID 2283033); details: primary human endothelial cells (HUVEC); actives raise or lower the signal
In short: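 In this human endothelial (HUVEC) system, biomarker ELISA was run 24 h after compound addition, and total protein in parallel wells was assessed by SRB at 560 nm; DMSO served as negative control.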

[4] = read-out: Monokine induced gamma interferon (MIG), CXCL9 (gene 4283); assay: BSK_BE3C_MIG: BioMAP Diversity Plus: BE3C Assay for Monokine induced gamma interferon (MIG) Biomarker Activity (AID 2283035); details: primary human bronchial epithelial cells; actives raise or lower the signal
In short: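 Dose cells (human primary bronchial epithelial), incubate 24 h, quantify MIG by ELISA, then fit concentration–response in both directions relative to DMSO control.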

[5] = read-out: Transforming growth factor beta 1 (TGFb1), TGFB1 (gene 7040); assay: BSK_BE3C_TGFb1: BioMAP Diversity Plus: BE3C Assay for Transforming growth factor beta 1 (TGFb1) Biomarker Activity (AID 2283036); details: primary human bronchial epithelial cells; actives raise or lower the signal
In short: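 TGF-b1 measured via ELISA, 24 h after chemical dosing of human bronchial epithelial cells (BE3C). Overt cytotoxicity assessed in parallel by SRB (0.1%, TCA-fixed, 560 nm); analysis bidirectional relative to DMSO.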

[6] = read-out: Plasminogen activator inhibitor-1 (PAI1), SERPINE1 (gene 5054); assay: BSK_BE3C_PAI1: BioMAP Diversity Plus: BE3C Assay for Plasminogen activator inhibitor-1 (PAI1) Biomarker Activity (AID 2283037); details: primary human bronchial epithelial cells; actives raise or lower the signal
In short: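 In this multiplexed primary-cell system, bronchial epithelial cells receive test chemical and are sampled at 24 h. PAI-1 is read by ELISA, with DMSO serving as negative control for bidirectional fitting.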

[7] = read-out: urokinase plasminogen activator (uPA), PLAU (gene 5328); assay: BSK_BE3C_uPA: BioMAP Diversity Plus: BE3C Assay for urokinase plasminogen activator (uPA) Biomarker Activity (AID 2283038); details: primary human bronchial epithelial cells; actives raise or lower the signal
In short: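 Human primary bronchial epithelial cells were exposed to chemical for 24 h, then uPA levels were measured by ELISA. Responses were fitted bidirectionally against DMSO as negative control and baseline. Parallel SRB staining of total protein gauged overt cytotoxicity.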

[8] = read-out: Interleukin-6 (IL6), IL6 (gene 3569); assay: BSK_CASM3C_IL6: BioMAP Diversity Plus: CASM3C Assay for Interleukin-6 (IL6) Biomarker Activity for (AID 2283040); details: primary human coronary artery smooth muscle cells; actives raise or lower the signal
[9] = read-out: Tissue plasminogen activator (tPA), PLAT (gene 5327); assay: BSK_BE3C_tPA: BioMAP Diversity Plus: BE3C Assay for Tissue plasminogen activator (tPA) Biomarker Activity (AID 2283041); details: primary human bronchial epithelial cells; actives raise or lower the signal
In short: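 Using human lung primary bronchial epithelial cells, tPA was measured by ELISA 24 h after dosing; data fitted relative to DMSO.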

[10] = read-out: Interleukin-8 (IL8), CXCL8 (gene 3576); assay: BSK_CASM3C_IL8: BioMAP Diversity Plus: CASM3C Assay for Interleukin-8 (IL8) Biomarker Activity (AID 2283042); details: primary human coronary artery smooth muscle cells; actives raise or lower the signal;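 note: IL-8 protein level quantified by ELISA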
[11] = read-out: Human Leukocyte Antigen - DR isotype (HLADR), HLA-DRA (gene 3122); assay: BSK_CASM3C_HLADR: BioMAP Diversity Plus: CASM3C Assay for Human Leukocyte Antigen - DR isotype (HLADR) Biomarker Activity (AID 2283043); details: primary human coronary artery smooth muscle cells; actives raise or lower the signal;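 note: cell-surface HLA-DR protein level quantified by ELISA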
[12] = read-out: Macrophage colony-stimulating factor (MCSF), CSF1 (gene 1435); assay: BSK_CASM3C_MCSF: BioMAP Diversity Plus: CASM3C Assay for Macrophage colony-stimulating factor (MCSF) Biomarker Activity (AID 2283044); details: primary human coronary artery smooth muscle cells; actives raise or lower the signal;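 note: M-CSF protein amount quantified by ELISA after 24 h exposure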
[13] = read-out: Low-density lipoprotein receptor (LDLR), LDLR (gene 3949); assay: BSK_CASM3C_LDLR: BioMAP Diversity Plus: CASM3C Assay for Low-density lipoprotein receptor (LDLR) Biomarker Activity (AID 2283045); details: primary human coronary artery smooth muscle cells; actives raise or lower the signal;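 note: LDLR protein level on the cell surface quantified by ELISA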
[14] = read-out: Monocyte Chemoattractant Protein-1 (MCP1), CCL2 (gene 6347); assay: BSK_CASM3C_MCP1: BioMAP Diversity Plus: CASM3C Assay for Monocyte Chemoattractant Protein-1 (MCP1) Biomarker Activity (AID 2283046); details: primary human coronary artery smooth muscle cells; actives raise or lower the signal;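 note: MCP-1 level quantified by ELISA 24 h after dosing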
[15] = BSK_CASM3C_Proliferation: Cell Proliferation Assessment in the BioMAP Diversity Plus: CASM3C Assay (AID 2283047); details: primary human coronary artery smooth muscle cells;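 note: sulforhodamine B total protein stain as relative cell number at 560 nm; sub-confluent cells exposed 48 h before staining; fitted both ways against DMSO so gain or loss of cell number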
[16] = read-out: Monokine induced gamma interferon (MIG), CXCL9 (gene 4283); assay: BSK_CASM3C_MIG: BioMAP Diversity Plus: CASM3C Assay for Monokine induced gamma interferon (MIG) Biomarker Activity (AID 2283048); details: primary human coronary artery smooth muscle cells; actives raise or lower the signal
[17] = read-out: serum amyloid A (SAA), SAA1 (gene 6288); assay: BSK_CASM3C_SAA: BioMAP Diversity Plus: CASM3C Assay for serum amyloid A (SAA) Biomarker Activity (AID 2283049); details: primary human coronary artery smooth muscle cells; actives raise or lower the signal;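 note: SAA protein level quantified by ELISA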
[18] = BSK_CASM3C_SRB: Viability Assessment in the BioMAP Diversity Plus: CASM3C Assay (AID 2283050); details: primary human coronary artery smooth muscle cells;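 note: total protein by SRB staining as cytotoxicity measure in parallel cultures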

Measured: AC50

CCCN(CCOc1c(Cl)cc(Cl)cc1Cl)C(=O)n1ccnc1
active: [2] 29.3 µM | [6] 30.9 µM | [7] 32 µM | [15] 26.8 µM
inactive: all other assays above

OCCOc1ccccc1
active: [17] 20 µM
inactive: all other assays above

C[C@H]1[C@H](c2ccc(Cl)cc2)SC(=O)N1C(=O)NC1CCCCC1
active: [2] 12.6 µM | [3] 7.61 µM | [6] 10.6 µM | [8] 7.98 µM | [15] 20 µM
inactive: all other assays above

CC(C)(C)C(O)/C(=C\c1ccc(Cl)cc1Cl)n1cncn1 (stereo unspecified)
active: [1] 27.4 µM | [2] 27.5 µM | [3] 27.7 µM | [4] 35.1 µM | [6] 27.6 µM | [7] 30.3 µM | [9] 8.37 µM | [15] 20 µM
inactive: all other assays above

CNC(=O)CSP(=S)(OC)OC
inactive: all assays above

COP(=S)(OC)Oc1ccc(SC)c(C)c1
inactive: all assays above

COP(=O)(OC)OC=C(Cl)Cl
active: [6] 20 µM | [15] 8.32 µM
inactive: all other assays above

CNC(=O)Oc1ccccc1OC(C)C
inactive: all assays above

CCC(C)(C)C(=O)OC1=C(c2ccc(Cl)cc2Cl)C(=O)OC12CCCCC2
inactive: [1] | [8] | [10] | [11] | [13] | [14] | [16] | [17]
active: [2] 23.5 µM | [3] 36.6 µM | [4] 34.2 µM | [5] 35.7 µM | [6] 20 µM | [7] 31.1 µM | [9] 20 µM | [12] 13.7 µM | [15] 25.7 µM | [18] 28.7 µM

COC(=O)c1ccccc1CS(=O)(=O)NC(=O)Nc1nc(OC)cc(OC)n1
inactive: all assays above

CCOC1Oc2ccc(OS(C)(=O)=O)cc2C1(C)C (stereo unspecified)
active: [2] 24 µM | [7] 26.5 µM
inactive: all other assays above

CCN(CC)C(=O)SCc1ccc(Cl)cc1
active: [15] 16.4 µM
inactive: all other assays above
